The source of these data is PubChem BioAssay AID504617 (Sanford-Burnham Center for Chemical Genomics, 2011).

The other results are listed elsewhere or left out. Unmarked numbers belong to inactive results. Calls of active or inactive are those of the source.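 How the source made its calls: active means mean activity change at or below -40%, meaning activation of 40% or more, at 20 µM; inactive means the rest.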

This assay deals with Apoptotic protease-activating factor 1 (Homo sapiens) (UniProt O14727). Briefly: enhancers of apoptosome-driven caspase-3 activity – biochemical, fluorescence, DEVD-Rh110, 20 µM, confirmation (AID 504617). As to conditions: reconstituted apoptosome caspase-3 activity, at 20 µM, stronger effect = lower value.
Chain of Apoptotic protease-activating factor 1 (Homo sapiens) (O14727 whole entry, looked up): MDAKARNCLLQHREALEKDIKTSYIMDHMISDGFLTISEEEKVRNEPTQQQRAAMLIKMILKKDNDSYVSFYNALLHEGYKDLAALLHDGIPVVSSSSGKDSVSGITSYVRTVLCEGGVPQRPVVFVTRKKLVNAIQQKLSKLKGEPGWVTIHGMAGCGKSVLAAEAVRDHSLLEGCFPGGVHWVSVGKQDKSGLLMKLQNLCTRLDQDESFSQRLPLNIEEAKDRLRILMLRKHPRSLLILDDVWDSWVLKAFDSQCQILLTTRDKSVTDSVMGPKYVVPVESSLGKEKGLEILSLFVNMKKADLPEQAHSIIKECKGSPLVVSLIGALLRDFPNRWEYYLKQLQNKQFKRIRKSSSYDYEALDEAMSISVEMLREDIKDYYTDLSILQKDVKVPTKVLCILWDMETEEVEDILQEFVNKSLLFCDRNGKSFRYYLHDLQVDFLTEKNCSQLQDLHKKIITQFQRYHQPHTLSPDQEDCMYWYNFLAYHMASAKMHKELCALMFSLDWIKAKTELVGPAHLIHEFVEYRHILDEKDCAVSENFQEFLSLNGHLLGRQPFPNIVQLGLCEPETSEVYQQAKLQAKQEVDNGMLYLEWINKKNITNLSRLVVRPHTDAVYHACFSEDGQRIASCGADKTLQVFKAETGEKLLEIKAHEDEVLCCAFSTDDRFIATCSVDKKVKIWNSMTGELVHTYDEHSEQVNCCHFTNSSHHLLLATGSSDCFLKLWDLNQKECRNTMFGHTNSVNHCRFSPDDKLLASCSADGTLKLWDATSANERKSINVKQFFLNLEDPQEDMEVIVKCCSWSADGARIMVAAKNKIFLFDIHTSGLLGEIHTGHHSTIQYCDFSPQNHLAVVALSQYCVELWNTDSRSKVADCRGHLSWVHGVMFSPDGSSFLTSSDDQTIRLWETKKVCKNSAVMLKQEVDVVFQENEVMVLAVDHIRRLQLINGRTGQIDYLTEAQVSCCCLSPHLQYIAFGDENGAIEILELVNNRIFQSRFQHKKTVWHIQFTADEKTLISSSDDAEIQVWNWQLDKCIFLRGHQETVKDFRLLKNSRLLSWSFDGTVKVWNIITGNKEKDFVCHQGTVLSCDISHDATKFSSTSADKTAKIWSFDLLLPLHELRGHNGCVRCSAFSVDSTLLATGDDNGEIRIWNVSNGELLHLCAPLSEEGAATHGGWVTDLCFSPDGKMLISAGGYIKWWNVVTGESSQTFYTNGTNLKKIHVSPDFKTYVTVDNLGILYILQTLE
On to `CCCC(=O)Nc1nc2ccc(NC(=O)c3c(F)c(F)c(OC)c(F)c3F)cc2s1`, for which the activity change, negative = activation is 9.11%. `COc1ccc(OCCCC(=O)NCCc2ccccc2)cc1`: the activity change, negative = activation is 4.66%. As to `C=C(C)C(=O)Nc1cccc(C2=NOC3(C2)C[C@H](C(N)=O)N(C(=O)C(c2ccccc2)c2ccccc2)C3)c1` (some centres not stated), the activity change, negative = activation was -78.6% (active). In the case of `O=c1[nH]cnc2c1c(-c1ccccc1)cn2-c1ccc(F)cc1`, the activity change, negative = activation is 10.9%. As to `Cc1ccc(S(=O)(=O)c2c(N)n(C)c3nc4ccccc4nc23)cc1`, the activity change, negative = activation was 18.5%. Consider `CCOCCCNC(=O)c1c[nH]c2cc(C)ccc2c1=O`, for which the activity change, negative = activation is 13.4%. Next, `Cc1ccc(S(=O)(=O)N2CCOCC2)cc1C(=O)NC(=S)N(Cc1ccccc1)C(C)C`: 16.4%; `O=C(Nc1cccc(C(F)(F)F)c1)c1cnccn1`: 14.9%; `CC(=O)NC(=S)NNC(=O)c1ccc(Br)cc1`: 17.7%. Under `N#CC1(C#N)C(C(=O)C23CC4CC(CC(C4)C2)C3)C12CCOCC2` (configuration not stated) stands 6.87%; under `C=CCNC(=O)c1ccc(C)c(Br)c1`, 5.25%; under `COc1cc(C(=O)NCc2nnc(SCC(=O)Nc3nc4ccc(C)cc4s3)o2)cc(OC)c1OC`, 8.22%. For the compound `COc1ccc(C2c3ccc(O)cc3Oc3ncn(CCCO)c(=N)c32)cc1OC` (configuration not stated), the activity change, negative = activation was 0.56%. In the case of `COc1cccc(C(=O)Nc2ccc(N3CCCC3)cc2)c1`, the activity change, negative = activation is 7.29%.

For the compound `O=C(CSc1ccc(-c2ccc(-n3cccn3)cc2)nn1)Nc1ccc([N+](=O)[O-])cc1`, the activity change, negative = activation is 8.16%. Next, `O=C(Nc1cccc(-c2nc3ccccc3[nH]2)c1)c1ccc(C(=O)Nc2cccc(-c3nc4ccccc4[nH]3)c2)cc1`: -23.1%.

With `CC(=O)CCC(=O)c1ccc2ccccc2c1`, the activity change, negative = activation was 13.2%. In the case of `Nc1cc(C(F)(F)F)ccc1N1CCOCC1`, the activity change, negative = activation is 16.7%. Next, `COc1cc(C2C(C#N)=C(N)Oc3n[nH]c(-c4ccccn4)c32)cc(OC)c1OC` (configuration not stated): 16.8%. Next, `C=CC1=C(C(=O)O)N2C(=O)[C@@H](NC(=O)/C(=N\OCC(=O)O)c3csc(N)n3)[C@H]2SC1`: -114% (active); `COc1ccc2c(c1)CCNC2Cc1ccc(OC)c(O)c1` (configuration not stated): 12.2%.

As for `O=C(Nc1ccccc1F)c1ccccc1-c1ccccc1`, the activity change, negative = activation is 4.47%.
